Most compounds without a hit are left out; they make up all but 1.6% or so of the library.
Peg3 imprint = induces erasure of genomic imprints in mouse ES cells. mouse ES Peg3-LacZ reporter, beta-gal luminescence, 40 h. Potency, µM (titrated, usually from 60.7 µM), hits mostly activators. actives 0.02% (n = 110,000)
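Each well holds 300 Peg3LacZ-Neo (maternal) female ES cells incubated 40 h at 37C, 5% CO2. LacZ is measured by BetaGlo luminescence, with AC50 and maximum efficacy derived from dose-response curves.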
p53ts 32C kill = p53ts cell cytotoxicity, permissive temperature; actives 0.93% (n = 130,000); Potency, µM (top dose mostly 46.1 µM), hits mostly cytotoxic; H1299-p53A138V at 32C, ATP luminescence viability, 24 h; note: nearly all actives have a fitted effect of over 55% in size
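Viability by ATPlite luminescence after 24 h compound treatment (up to 46 uM) at the permissive 32C. Cells are H1299 carrying p53 A138V. Scale runs from DMSO basal to 100 uM tamoxifen as full kill; AC50 from Hill fits.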
p53ts 39C tox = p53ts cell cytotoxicity, nonpermissive temperature. Potency, µM (top dose mostly 46.1 µM), actives largely listed as cytotoxic. H1299-p53A138V viability at 39C, ATP luminescence, 24 h. actives 1.5% (n = 130,000); note: nearly all actives have a fitted effect of over 55% in size
Hits are given with their value; ! = not active in a repeat; [ ] = another dose, or the depositor's remark. Calls come from the whole dose curve; as a rule, active = well fitted curve in the direction sought with a large enough effect; inconclusive = small, poorly fitted or top-dose-only effect, or another doubt; inactive = no such curve, though single readings can be large; an effect the other way counts as inactive or inconclusive.

COc1ccc(N(Cc2ccccc2)C(=O)c2nc(SC)ncc2Cl)cc1 was read as Peg3 imprint inactive[10.9 µM], p53ts 32C kill inactive and p53ts 39C tox inactive.
COc1ccc(-c2onc(C)c2C)cc1S(=O)(=O)N1CCc2ccccc21 was read as Peg3 imprint inactive[10.9 µM], p53ts 32C kill inactive and p53ts 39C tox inactive.
`CCOC(=O)C1CCN(C(=O)c2ccc(NC(=O)c3nsc4ccccc34)cc2)CC1` gave Peg3 imprint inactive[10.9 µM], p53ts 32C kill inconclusive and p53ts 39C tox inconclusive.
`C=COCC1CN2C(CCC(C)C2c2ccc(Br)cc2)C(=O)O1` (configuration not stated) gave p53ts 32C kill inactive[9.22 µM] and p53ts 39C tox inactive[9.22 µM].
`O=C(NCc1cccc(Cl)c1)c1ccc2c(c1)nc1n2CCOC1` gave Peg3 imprint inactive[10.9 µM], p53ts 32C kill inactive and p53ts 39C tox inactive.
c1ccc(-c2noc(-c3ccncc3)n2)nc1 was read as Peg3 imprint inactive, p53ts 32C kill inconclusive and p53ts 39C tox inconclusive.
`CCc1ccccc1Nc1nn2c(=O)c3ccc(C(=O)NCc4ccc(C)cc4)cc3nc2s1` gave Peg3 imprint inactive[10.9 µM], p53ts 32C kill inconclusive and p53ts 39C tox inactive.
Screening Fc1ccc(-c2cn3cc(Cc4ccc(Cl)cc4)sc3n2)cc1 returned Peg3 imprint inactive[10.9 µM], p53ts 32C kill inactive and p53ts 39C tox inactive.
Cc1cccc(NC(=O)c2sc3cccc(Cl)c3c2Cl)c1 was read as Peg3 imprint inactive[10.9 µM], p53ts 32C kill inactive and p53ts 39C tox inactive.
`C=C1C(=O)O[C@@H]2[C@H]3O[C@]3(C)CCC=C(C)CC[C@@H]12` gave Peg3 imprint inactive, p53ts 32C kill 12.6µM and p53ts 39C tox 12.6µM.
Cc1cc(C2=NNC(=NC3CC3)SC2)c(C)n1Cc1ccco1 was read as p53ts 39C tox 12.6µM.
Screening COc1cccc(-n2c(-c3ccc(Cl)cc3)cc3c2CC(C)(C)CC3=O)c1 returned Peg3 imprint inactive[10.9 µM], p53ts 32C kill inactive and p53ts 39C tox inactive.
For c1ccc(-c2noc(-c3ccc4c(c3)OCO4)n2)nc1 the results were Peg3 imprint inactive, p53ts 32C kill 0.63µM and p53ts 39C tox 1µM.
`c1ccc(N2CCN(c3nc4cc5c(cc4s3)OCO5)CC2)cc1` gave Peg3 imprint inactive, p53ts 32C kill inactive and p53ts 39C tox inactive.
Screening O=c1c2ccccc2cnn1-c1nc2ccccc2s1 returned Peg3 imprint inactive, p53ts 32C kill 0.79µM and p53ts 39C tox 1µM.
`COc1c(O)cc2oc3cc(O)c(CC=C(C)C)c(O)c3c(=O)c2c1CC=C(C)C` gave Peg3 imprint inactive, p53ts 32C kill 10µM! and p53ts 39C tox 31.6µM.
Screening O=C(Nc1c(C(=O)Nc2cccc(F)c2)oc2ccccc12)c1ccc2c(c1)OCO2 returned Peg3 imprint inactive, p53ts 32C kill inactive and p53ts 39C tox inactive.
Screening COc1ccccc1N1CCN(Cc2cc(Br)c(O)c3ncccc23)CC1 returned Peg3 imprint inactive, p53ts 32C kill inactive and p53ts 39C tox 15.8µM.
Screening COc1ccc(CC2C(=O)Nc3ccc(Br)cc32)cc1OC (configuration not stated) returned Peg3 imprint inactive[10.9 µM], p53ts 32C kill inactive and p53ts 39C tox inactive.
`CCN(C(=O)c1coc(=O)c2ccccc12)c1ccccc1C` gave Peg3 imprint inactive[10.9 µM], p53ts 32C kill inactive and p53ts 39C tox inactive.
Screening COc1ccc(-n2nc3cc(C)c(N)c(Br)c3n2)cc1 returned Peg3 imprint inactive, p53ts 32C kill 12.6µM and p53ts 39C tox 12.6µM.
For Cc1nc2ccc(S(=O)(=O)NCC(=O)Nc3ccc(F)cc3F)cc2s1 the results were Peg3 imprint inactive[10.9 µM], p53ts 32C kill inactive and p53ts 39C tox inactive.
`Cn1c(C(=O)NCCc2ccccc2)cc2sc(Cl)cc21` gave Peg3 imprint inactive[10.9 µM], p53ts 32C kill 16µM and p53ts 39C tox 13µM.
`COc1cccc(O)c1O` gave Peg3 imprint inactive, p53ts 32C kill 5µM and p53ts 39C tox 6.3µM.
Screening CC1CCc2nc(NC(=O)Cc3cccs3)sc2C1 (configuration not stated) returned Peg3 imprint inactive, p53ts 32C kill inactive and p53ts 39C tox inactive.
Screening FC(F)(F)c1cc(-c2ccco2)nc(NCc2ccco2)n1 returned Peg3 imprint inactive, p53ts 32C kill inactive and p53ts 39C tox inactive.
For O=C(Oc1ccc2ccccc2c1)c1ccco1 the results were Peg3 imprint inactive, p53ts 32C kill inactive and p53ts 39C tox inactive.
Screening C=C(C)Cn1c(SCC#N)nc2ccccc2c1=O returned Peg3 imprint 1µM, p53ts 32C kill inactive and p53ts 39C tox inactive.
Screening OCC1OC(c2ccc3c(c2)OCO3)C=CC1Oc1cc(Cl)cc(Cl)c1 (configuration not stated) returned p53ts 32C kill inactive[9.22 µM] and p53ts 39C tox inactive[9.22 µM].
O=C(Nc1ccc(N2CCOCC2)cc1)c1cnsn1 was read as Peg3 imprint inactive, p53ts 32C kill 4µM and p53ts 39C tox 5µM.
For CC1=C(C(=O)OC2CCCCCC2)C(c2ccc(Cl)cc2Cl)CC(=O)N1 (configuration not stated) the results were Peg3 imprint inactive[10.9 µM], p53ts 32C kill inactive and p53ts 39C tox inconclusive.
For COc1ccc(-c2cn3c(n2)sc2cc(C(=O)NCc4ccccc4)ccc23)cc1 the results were Peg3 imprint inactive[10.9 µM], p53ts 32C kill inactive and p53ts 39C tox inconclusive.
`CCCC[C@@H]1C[C@H]1C(NC(=O)c1ccccc1)c1ccccc1` (some centres not stated) gave Peg3 imprint inactive, p53ts 32C kill inactive and p53ts 39C tox inactive.
O=C(N/N=C/c1ccco1)c1cc(-c2ccccc2)n[nH]1 was read as p53ts 32C kill inactive and p53ts 39C tox inactive.
For Cc1nn2cc(-c3ccc(-c4ccccc4)cc3)nc2s1 the results were Peg3 imprint inactive, p53ts 32C kill inactive and p53ts 39C tox inactive.
`C=CCn1c(C)cc(C(=O)COc2ncnc3sccc23)c1C` gave Peg3 imprint inactive, p53ts 32C kill inconclusive and p53ts 39C tox 7.94µM.
Screening O=C1CCNc2cc3ccccc3cc21 returned Peg3 imprint inactive, p53ts 32C kill inconclusive and p53ts 39C tox 15.8µM.
Screening O=C(Nc1ccc(Cl)cc1)c1cc(S(=O)(=O)NC2CCCCCC2)ccc1F returned Peg3 imprint inactive[10.9 µM], p53ts 32C kill inactive and p53ts 39C tox 12.6µM.
Screening c1ccc(CNc2ncnc3ccc(-c4ccc5c(c4)OCO5)cc23)cc1 returned Peg3 imprint inactive, p53ts 32C kill inactive and p53ts 39C tox inactive.
For O=CC(=O)c1ccccc1 the results were Peg3 imprint inactive, p53ts 32C kill inactive[1.84 µM] and p53ts 39C tox inactive.
Screening CSc1ccc(/C=C/c2nc3ccccc3n2S(=O)(=O)c2ccc(Br)cc2)cc1 returned Peg3 imprint inactive[10.9 µM], p53ts 32C kill 3.2µM and p53ts 39C tox 1.1µM.
For O=[N+]([O-])c1cccc(/C=N\Nc2ccc3ccccc3n2)c1O the results were Peg3 imprint inactive[10.9 µM], p53ts 32C kill 2.51µM and p53ts 39C tox 3.98µM.
`Cc1cccc(CCNC(=O)c2ccc3c(c2)nc2n3CCOC2)c1` gave Peg3 imprint inactive[10.9 µM], p53ts 32C kill inconclusive and p53ts 39C tox 13µM.
Oc1c(CN2CCN(c3ccccn3)CC2)cc(Cl)c2cccnc12 was read as Peg3 imprint inactive, p53ts 32C kill inactive and p53ts 39C tox inactive.

Compound activity deposited in PubChem by National Center for Advancing Translational Sciences (NCATS).
